Compound activity from PubChem BioAssay.
ALOX12 inhib – inhibitors of human 12-lipoxygenase (ALOX12); P18054; purified 12-hLO, xylenol orange hydroperoxide absorbance; Potency, µM (series often up to 57.1 µM), for inactives: at the highest dose activity change, negative = inhibition, actives largely listed as inhibitors; hit rate 0.12% among 150,000; AID 1452; further: potency means the concentration at half of the fitted maximal effect; nearly all actives have a fitted effect of over 55% in size
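Xylenol orange chromogenic assay: hydroperoxide from 12hLO oxidises Fe(II), giving red-shifted Fe(III)-XO absorbance. Conditions: 150 nM enzyme, 40 uM arachidonic acid, 25 mM Hepes pH 7.0, 0.01% Triton X-100, 30 min, room temperature.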
PNC inhibitor – perinucleolar compartment assembly inhibition; activity change (PNC), negative = inhibition, % at 10 µM; PC3M PTB-GFP, PNC prevalence imaging, 16 h; hits give low values; hit rate 3.1% among 140,000; AID 2417;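 active means readout at or below -70, meaning at least 70% loss of cells showing the perinucleolar compartment, a nuclear body marking cancer cells; inconclusive means readout between -30 and a set limit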;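 further: plate controls were DMSO wells for no effect and camptothecin positive control wells for full effect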
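Compounds are pinned in duplicate onto adhered PC3M cells stably expressing GFP-tagged PTB and incubated 16 h at 37 C. Cells are then fixed, nuclei stained with Hoechst, and PNC-positive cells counted.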
GLA spleen mod – alpha-galactosidase A (human) modulation. human spleen homogenate, 4MU-alpha-Gal fluorescence, 40 min. Potency, µM (titrated, usually from 80 µM), inactives show at the highest dose activity change, negative = inhibition, most hits filed as inhibitors. hit rate 0.008% among 240,000. P06280. AID 2107;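 further: potency means the concentration at half of the fitted maximal effect; 0% = enzyme with vehicle and -100% = no enzyme basal signal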
Target sequence (P06280 32-429 limits assumed): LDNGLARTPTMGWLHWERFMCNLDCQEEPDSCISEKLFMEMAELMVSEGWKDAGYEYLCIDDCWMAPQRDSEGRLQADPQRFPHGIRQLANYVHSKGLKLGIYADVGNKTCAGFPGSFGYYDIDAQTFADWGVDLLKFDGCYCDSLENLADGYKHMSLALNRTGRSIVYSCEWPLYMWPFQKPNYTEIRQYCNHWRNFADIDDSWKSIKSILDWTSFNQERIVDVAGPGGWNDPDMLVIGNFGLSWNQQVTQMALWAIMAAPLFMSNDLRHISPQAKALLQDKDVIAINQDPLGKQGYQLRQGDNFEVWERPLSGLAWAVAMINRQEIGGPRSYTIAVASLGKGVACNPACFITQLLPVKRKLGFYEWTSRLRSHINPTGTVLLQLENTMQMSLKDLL
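qHTS titration in buffer at pH 5.0. Alpha-galactosidase activity in spleen homogenate was measured via 4-methylumbelliferone release from 1 mM fluorogenic substrate after 40 min at 37C and a pH 10 stop. AC50 came from Hill fits of control-normalized data.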
HPGD inh – inhibitors of human 15-hydroxyprostaglandin dehydrogenase (HPGD). P15428. purified HPGD, NADH fluorescence kinetic, PGE2 substrate. Potency, µM, for the others: at the top dose activity change, negative = inhibition, usual class: inhibitors. hit rate 4.3% among 150,000. AID 894; active means well fitted inhibition curve with a large enough effect, not every such curve was filed as active; inconclusive means small, poorly fitted or top-dose-only effect, or another doubt; inactive means no such curve, though single readings can be large or run the other way; further: potency means the concentration at half of the fitted maximal effect
Target sequence (P15428 whole entry, looked up): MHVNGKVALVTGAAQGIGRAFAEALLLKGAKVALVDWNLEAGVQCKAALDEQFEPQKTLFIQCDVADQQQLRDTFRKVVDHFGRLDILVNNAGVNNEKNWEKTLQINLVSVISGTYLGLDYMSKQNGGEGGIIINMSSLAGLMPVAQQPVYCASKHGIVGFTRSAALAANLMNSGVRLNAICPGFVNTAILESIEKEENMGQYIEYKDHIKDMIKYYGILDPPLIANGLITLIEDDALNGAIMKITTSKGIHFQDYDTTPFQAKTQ
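NADH formation kinetics: reaction with 30 uM PGE2 and 1 mM NAD+ (final), 20 nM enzyme, Tris-HCl pH 8 with Tween 20, after 15 min compound preincubation at room temperature. Fluorescence change, last versus first of five reads.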
GLA inh pH 4.5 – alpha-galactosidase A (human) inhibition, pH 4.5 | purified enzyme, 4-MU-alpha-Gal fluorescence, pH 4.5 | activity change, negative = inhibition, % at 105 µM | 230,000 tested, under 10 active;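 further: 0% = full activity with enzyme and -100% = basal without enzyme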
ALDH1A1 block – inhibitors of human aldehyde dehydrogenase 1A1; AID 1030; hit rate 7.3% among 220,000; Potency, µM (doses to about 75.3 µM), for the others: at the top dose activity, negative = inhibition, hits mostly inhibitors; P00352; Purified ALDH1A1, NADH fluorescence, propionaldehyde substrate; active means well fitted inhibition curve with a large enough effect, not every such curve was filed as active; inconclusive means small, poorly fitted or top-dose-only effect, or another doubt; inactive means no such curve, though single readings can be large or run the other way;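 further: potency means the concentration at half of the fitted maximal effect; plate controls were no enzyme wells and a reference inhibitor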
* = called active by the depositor; ? = inconclusive; / = no result shown; [ ] = dose if it differs, or a comment. A selection: hits, their analogues and other compounds. The true share with any hit is near 10%. Unless noted, the call rests on the fitted dose curve; in most records, active means well fitted curve in the direction sought with a large enough effect; inconclusive means small, poorly fitted or top-dose-only effect, or another doubt; inactive means no such curve, though single readings can be large; an effect the other way counts as inactive or inconclusive. Unless noted, on the % scale 0 is the no-effect control and ±100 the full control effect.

SMILES	ALOX12 inhib	PNC inhibitor	GLA spleen mod	HPGD inh	GLA inh pH 4.5	ALDH1A1 block
COc1cc(/C=C2\SC(=Nc3cccnc3)NC2=O)cc(OC)c1OC	/	/	8.0%	/	0.7	6.7%
O=C(NNc1ccc([N+](=O)[O-])cc1)C1CC1c1ccccc1 (configuration not stated)	-4.1%	23.4	-8.4%	25.1µM*	-7.9	10µM*
NS(=O)(=O)c1ccc(NC(=S)NC(=O)c2ccc(-c3ccccc3)cc2)cc1	-0.7%	48.3	-8.5%	-29.0%	2.6	2µM*
O=C(CCC(=O)OCC(=O)c1cccc([N+](=O)[O-])c1)Nc1ccccc1Cl	3.1%	5.7	-2.1%	0.5%	10.0	-8.0%
O=S(=O)(NCc1ccco1)c1cccc2cccnc12	-1.2%	-100.0*	-2.2%	-8.9%	3.5	4.4%
O=C1CC(N2CCN(c3ccccc3Cl)CC2)C(=O)N1c1cccc(F)c1 (configuration not stated)	0.0%	2.9	-7.0%	-11.2%	-0.1	11.2µM*
O=C1S/C(=C\c2ccc(N3CCOCC3)o2)C(=O)N1Cc1ccc(F)cc1	-18.5%	44.9	1.4%	?	-6.4	8.91µM*
CC(C)OCCCN1CN(S(=O)(=O)c2cccc(Cl)c2)c2nc3ccccc3nc21	3.7%	95.9	6.6%	-7.5%	3.9	?
O=C(/C=C/c1ccc(-c2ccccc2)o1)c1ccccc1	-1.4%	-8.3	11.8%	3.55µM*	8.3	11.5%
Cc1cccc(/C(N)=N/OC(=O)c2cccnc2)c1	/	/	-7.7%	/	-2.8	12.3%
CC(C)(C)NC(=O)c1ccc(NC(=O)CSc2ccccc2)cc1	/	/	5.4%	/	-3.1	8.9%
CC1=NN(c2ccc(N)cc2)C(=O)C1	-5.7%	33.8	-4.3%	-2.2%	0.7	?
O=C(c1ccccc1)N(C1=NCCCCS1)c1ccccc1	-2.1%	85.5	7.4%	-13.5%	10.0	-4.0%
O=C(C=C=Nc1ccccc1)C(=O)N=C=Cc1ccccc1	/	/	2.1%	/	0.2	3.6%
O=S(=O)(NC1=NCCCCC1)c1ccccc1Cl	/	/	12.3%	/	-0.7	/
CC(/C=N/NC(=O)c1cc(-c2ccncc2)nc2ccccc12)=C\c1ccco1	-1.9%	-87.1*	13.0%	-21.1%	0.9	?
Cc1oc2cc(OC(=O)c3ccco3)ccc2c(=O)c1-c1nc2ccccc2n1C	2.0%	-92.8*	-4.1%	-25.2%	-1.1	?
O=C(CSc1nc2c([nH]c3ccccc32)c(=O)n1-c1ccccc1)N1CCOCC1	-2.6%	?	-4.3%	-13.7%	3.5	2.51µM*
O/N=C1\CC/C(=N\O)c2nn(-c3ccccc3Cl)nc21	-6.8%	-19.5	12.5%	-7.1%	-1.9	-7.6%
CC(/C=N/Nc1nc(C)cc(C)n1)=C\c1ccc(C(C)C)cc1	-2.7%	-113.8*	-0.9%	-11.4%	-11.1	5.5%
COc1cc(N2C(=O)C=CC2=O)c(OC)cc1Cl	/	/	-9.7%	/	-7.7	8.91µM*
O=C(O)c1cccc(NC(=S)N/N=C/c2ccccn2)c1	/	/	-1.4%	/	3.6	20µM*
CCOC(=O)c1ccccc1NC(=O)CC1SC(=NC)N(C)C1=O (configuration not stated)	0.8%	?	-1.6%	-5.6%	-1.6	1.4%
COc1ccccc1NS(=O)(=O)c1cccc(NC(=O)Nc2cccc(Cl)c2)c1	?	-85.8*	-7.8%	-21.1%	4.5	0.7%
Cc1ccc(S(=O)(=O)N2CCC(C)CC2)cc1[N+](=O)[O-]	/	/	2.1%	/	10.1	?
SMILES	ALOX12 inhib	PNC inhibitor	GLA spleen mod	HPGD inh	GLA inh pH 4.5	ALDH1A1 block
O=C(C1c2ccccc2Oc2ccccc21)N1CCN(c2ccc(Cl)cc2)CC1	7.5%	-88.6*	-0.9%	-13.7%	-1.3	-0.7%
CCOC(=O)C1=C(C)NC2=C(C(=O)c3ccccc32)C1c1cccc2ccccc12 (configuration not stated)	/	/	-5.3%	/	8.6	/
CCCc1nc(SCC(=O)c2ccc(OC)cc2)c2ccccc2n1	/	/	2.2%	/	-2.6	10µM*
C=CCNC(=O)CNS(=O)(=O)c1ccc(F)cc1	0.3%	53.0	-2.8%	31.6µM*	1.5	?
Cc1cccnc1NC(=S)NCc1ccco1	/	/	6.4%	/	?	12.6µM*
Cc1ccc2cc(C=C(C#N)C#N)c(N3CCCCC3)nc2c1	-0.7%	-11.3	3.4%	-5.0%	-1.4	7.94µM*
C=CCNC(=O)N1CCc2nc(-c3ccc(OC)cc3C)c3c(c2C1)CO[C@@H](c1ccccc1)C3	-3.4%[11.4 µM]	/	3.6%[17.5 µM]	-3.2%	-1.2	?
CC1(C)OC(c2ccccc2)=C/C(=C\C=N\NC(=O)c2ccncc2)O1	/	/	-8.0%	/	-28.1	/
COc1ccc(C)cc1-n1c(C)cc(C=O)c1C	/	/	-6.8%	/	3.7	?
COc1ccc2nc(NC(=O)CSc3nc(C)cc(=O)[nH]3)sc2c1	-26.5%	-7.2	-0.4%	28.2µM*	-13.1	?
c1ccc(C(c2ccccc2)N2CC3(CCNCC3)C2)cc1	3.2%	/	-10.0%	-0.3%	/	-3.6%
COC(=O)c1cc(C)sc1NC(=O)CCCC(=O)O	0.0%	-118.5*	1.7%	-12.8%	-2.5	-0.1%
NC(=O)C(=O)O	-0.9%	/	5.0%	-4.7%	-1.6	-2.7%
CCCCNCC	-3.3%	/	5.5%	-2.4%	/	6.4%
CCn1c(SCC(=O)N2CCCc3ccccc32)nc2ccccc2c1=O	-3.1%	34.5	-14.5%	-26.0%	-12.6	?
Cn1cnnc1SCC(=O)Nc1ccc(Cl)c(S(=O)(=O)N2CCOCC2)c1	/	/	-11.3%	/	-2.1	-1.6%
CCCCCCN(C(=O)CCCCCN1C(=O)NC(c2ccc(C3CCCCC3)cc2)C(C(=O)OCc2ccccc2)=C1C)C(C(=O)NCCCC)c1ccc(OCC(=O)OC)c(C(=O)OC)c1 (configuration not stated)	-2.9%	/	-4.6%	-12.0%	-1.7	2.1%
O=C(c1ccco1)N1CCN(C(=O)c2cccc3c2C(=O)N(Cc2cccnc2)C3)CC1	0.9%	?	-0.2%	-3.6%	-4.5	?
COc1ccc(-n2c(SC(C)C(=O)Nc3ncc(Cl)cc3Cl)nc3ccccc32)cc1 (configuration not stated)	-1.5%	-110.8*	1.8%	-24.0%	0.1	?
COCCN1C(=O)/C(=C/c2cc3c(cc2Br)OCO3)NC1=S	/	/	-4.4%	/	-13.0	0.199µM*
COc1ccc(NC(=O)CC2C(=O)N(C)C(=S)N2CCc2ccc(F)cc2)cc1 (configuration not stated)	/	/	9.6%	/	-8.4	/
CCCCCc1nnc(NC(=O)C2CCCO2)s1 (configuration not stated)	1.7%	40.5	10.5%	-6.9%	-0.2	?
